# From PubChem BioAssay AID504843 (Broad Institute, 2011)
# Out of some 1,200 compounds screened, about 360 (30%) were called active. The rule behind the calls is not given here. Not all results are given here. Potency and affinity values are given separately.
# Experiment: bacterial growth inhibition, dose response, counter-screen, BacTiter-Glo luminescence, cherry-picked samples (AID 504843);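 note: growth measured after 8 h incubation at 30 °C; 0% = median of sample compound wells and -100% = antibiotic control wells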
# Settings: BacTiter-Glo ATP luminescence; series mostly up to 15 µM; activity change, negative = inhibition: at the top concentration
row,Structure (SMILES),"activity change, negative = inhibition"
1,CCOc1ccc(-c2cn(-c3ccc(OC)cc3)c(SC)n2)cc1,4.67% (inactive)
2,COC(=O)C1=CN(C(C)C)C=C(C(=O)OC)C1c1cccc(OC)c1,-0.278% (inactive)
3,COc1cccc(NC(=O)Nc2cnccn2)c1,17.8% (inactive)
4,CCOc1ccc2[nH]c(C)c(CN3CCCCC3)c(=O)c2c1,0.19% (inactive)
5,CCSC1=C(C#N)C(c2ccc(Cl)cc2)C2=C(CCCC2=O)N1 (stereo unspecified),-2.99% (inactive)
6,CC(C)N1C(=O)NC2(c3ccccc3)N(C)C(=O)N(C)C12c1ccccc1 (stereo unspecified),3.92% (inactive)
7,O=C(N1CCCC1)C12CC3CC(C1)CC(C(=O)N1CCCC1)(C3)C2,-9.58% (inactive)
8,CN(C)c1ccc(C(=O)C(O)c2ccc(C(C)(C)C)cc2)cc1 (stereo unspecified),-7.55% (inactive)
9,CN(C)S(=O)(=O)n1cc(/C=C(\NC(=O)c2ccccc2F)C(=O)N2CCOCC2)c2ccccc21,0.486% (inactive)
10,CCOc1ccccc1NC(=O)NCc1ccc2c(c1)OCO2,12% (inactive)
11,O=C(NCc1ccc2c(c1)OCO2)c1c(O)c2cccc3c2n(c1=O)CCC3,8.33% (inactive)
12,COCCNc1nc(N)c([N+](=O)[O-])c(NCC2CCCO2)n1 (stereo unspecified),13.3% (inactive)
13,Cn1ccc(=Nc2ccc(NC(=O)c3ccc(N=c4ccn(C)c5ccc([N+](=O)[O-])cc45)cc3)cc2)cc1,8.29% (inactive)
14,Cc1cc(=O)[nH]c(SCC(=O)NCc2ccc3c(c2)OCO3)n1,-3.42% (inactive)
15,Clc1ccccc1CSc1nnc(-c2cccnc2)n1Cc1ccco1,-1.87% (inactive)
16,N=C(N)c1ccc(/C=C/c2ccc(C(=N)N)cc2O)cc1,10.4% (inactive)

row,Structure (SMILES),"activity change, negative = inhibition"
1,O=C(C1CCCN(S(=O)(=O)c2cccnc2)C1)N1CCn2c1nc1ccccc12 (stereo unspecified),-1.21% (inactive)
2,O=C(Nc1ccc2c(c1)OCCO2)c1ccc(Cl)c(S(=O)(=O)N2CCCCC2)c1,11.6% (inactive)
3,Cc1c(NC(=O)Nc2ccccc2)cccc1[N+](=O)[O-],11.4% (inactive)
4,CCOC(=O)c1sc(C)c2c1NC(C)(c1ccccc1)NC2=O (stereo unspecified),-12.4% (inactive)
5,COc1ccc(CN2CSC(=S)N(Cc3ccccc3)C2)cc1,2.29% (inactive)
6,CC(C)(C)c1nnc(NC(=O)NS(=O)(=O)c2ccccc2)s1,12.1% (inactive)
7,Cc1nc(Nc2ccc(Cl)cc2Cl)sc1C(=O)Nc1ccccc1,-6.74% (inactive)
8,O=C(NCc1cccnc1)C(=O)NCC1OCCN1S(=O)(=O)c1ccc(F)cc1 (stereo unspecified),-3.66% (inactive)
9,Cc1cc(C(=O)NNC(=O)c2ccc(F)cc2)c(C)s1,11.2% (inactive)
10,O=C(c1n[nH]c2ccccc12)N1CCOCC1,-3.98% (inactive)
11,CCN(CC)CC(=O)N(CC(=O)Nc1c(C)cc(C)cc1C)C1CCCCC1,6.71% (inactive)
12,CCCCN(C)C(=O)c1cc2cc([N+](=O)[O-])cc(OC)c2oc1=O,16.6% (inactive)
13,CCOC(=O)c1sc(Nc2nc3ccc(OC)cc3s2)cc1C,-1.02% (inactive)
14,COc1ccc(OC)c(NC(=O)NCc2cccnc2)c1,1.13% (inactive)
15,COc1ccc(S(=O)(=O)N2CCC(C(=O)NCc3cccnc3)CC2)cc1OC,9.42% (inactive)
